Measurements published in PubChem BioAssay AID623891 (Vanderbilt Specialized Chemistry Center, 2012).
The source made the active and inactive calls.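 The calls were made as follows: active = fold shift of 2 or more as potentiator, or 0.5 or less as blocker, so actives lie on both sides; inactive = fold shift between 0.5 and 2.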

Biological target: Metabotropic glutamate receptor 6 (Homo sapiens) (UniProt O15303)
Experiment: off-target activity at human mGlu6, profiling panel, selectivity assay for mGlu4 lead optimization, cell-based, thallium flux (AID 623891)
Conditions: mGlu6 cells, glutamate CRC fold shift, at 10 µM

Chain of Metabotropic glutamate receptor 6 (Homo sapiens) (O15303 whole entry, looked up): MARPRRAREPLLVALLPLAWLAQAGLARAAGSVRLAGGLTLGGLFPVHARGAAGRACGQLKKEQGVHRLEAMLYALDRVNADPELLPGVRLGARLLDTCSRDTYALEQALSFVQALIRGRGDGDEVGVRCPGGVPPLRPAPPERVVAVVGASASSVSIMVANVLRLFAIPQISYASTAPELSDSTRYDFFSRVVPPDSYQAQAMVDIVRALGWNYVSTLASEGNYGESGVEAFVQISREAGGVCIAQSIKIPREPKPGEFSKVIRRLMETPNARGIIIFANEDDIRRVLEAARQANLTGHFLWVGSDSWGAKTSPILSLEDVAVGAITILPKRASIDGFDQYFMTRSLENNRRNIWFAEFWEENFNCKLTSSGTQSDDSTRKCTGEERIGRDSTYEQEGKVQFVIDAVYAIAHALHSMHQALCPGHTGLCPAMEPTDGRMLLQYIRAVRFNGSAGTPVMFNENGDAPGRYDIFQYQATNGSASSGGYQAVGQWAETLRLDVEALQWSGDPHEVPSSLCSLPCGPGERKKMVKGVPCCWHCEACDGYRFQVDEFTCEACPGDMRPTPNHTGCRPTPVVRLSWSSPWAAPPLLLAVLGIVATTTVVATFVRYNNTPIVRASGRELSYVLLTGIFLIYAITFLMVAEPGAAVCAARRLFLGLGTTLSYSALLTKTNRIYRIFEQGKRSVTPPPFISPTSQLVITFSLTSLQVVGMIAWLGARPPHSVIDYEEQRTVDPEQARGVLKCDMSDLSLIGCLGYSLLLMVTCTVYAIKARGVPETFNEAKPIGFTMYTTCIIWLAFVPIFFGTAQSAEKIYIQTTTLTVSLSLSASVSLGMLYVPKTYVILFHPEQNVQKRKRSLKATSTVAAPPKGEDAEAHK

With O=C(Nc1cccc(Cl)c1)c1ccccn1 the fold shift was 4.27 (active).
